An excerpt weighted towards active compounds, which were near 2.2% of everything screened.
KLF5 inhibitor = KLF5 expression inhibitors, primary screen, DLD-1 cells, luminescence; 0.23% of 290,000 active; AID 1700, 2009; inhibition, % at 5 µM; DLD-1 KLF5 promoter-luciferase reporter;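 active = inhibition above a per-plate limit of that plate's mean compound inhibition plus 3 SD, cut at about 60% in these data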;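 also: 0% = DMSO wells and 100% = LY294002 at 200 µM; higher means less KLF5 promoter-driven luciferase light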
aSyn UTR inh = MLPCN primary screen, SNCA 5' untranslated region. inhibition, % (tested at 7.5 µM). 0.82% of 300,000 active. alpha-synuclein 5'UTR reporter, inhibitor activity. AID 1813, 2009; in the data active = inhibition above about 60%; inconclusive = no clear call, values can overlap the other calls;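 also: H4 neuroglioblastoma cells stably carrying SNCA 5'UTR luciferase fusion; 0% = DMSO wells and 100% = positive control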
BaF3 tox = parental Ba/F3 cell viability inhibition, counter-screen for JAK2V617F inhibitor project, murine pro-B, CellTiter-Glo luminescence; CellTiter-Glo ATP luminescence; inhibition, % at 5.6 µM; 1.1% of 220,000 active; AID 1486, 2009;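 active = inhibition above a per-campaign cutoff, the mean inhibition of all tested compounds plus 3 SD, cut at about 27% in these data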;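 also: 0% = DMSO wells and 100% = JAK Inhibitor I control wells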
IEC-6 cytotox = cytotoxicity in IEC-6 intestinal epithelial cells, primary screen, cytotoxicity control for KLF5 inhibitor project, cell-based, luminescence; IEC-6 cytotoxicity, luminescence viability; inhibition, % at 5 µM; 0.78% of 290,000 active; in the data active = inhibition above about 22%;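 also: 0% = plate median of test compound wells and 100% = cytotoxic reference compound wells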
APP transl inh = inhibitors of APP translation via 5'UTR reporter, primary screen, APP 5'UTR luciferase, SH-SY5Y cells | AID 1285, 2008 | SH-SY5Y APP 5'UTR-luciferase reporter, luminescence | 0.82% of 190,000 active | inhibition, % at 2 µM;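 active = inhibition above a set limit, derived from the sample mean plus 3 SD, cut at about 45% in these data; inconclusive = one replicate passes the limit while the other fails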
Ba/F3 V617F tox = reduced viability of JAK2V617F-dependent Ba/F3 cells, primary screen, JAK2V617F inhibitor project, cell-based, Ba/F3 EpoR-JAK2V617F, luminescence; ATP luminescence; 1.1% of 220,000 active; inhibition, % at 5.6 µM;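 active = inhibition above the campaign mean plus 3 SD over all tested compounds, cut at about 24% in these data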;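 also: cytokine-independent growth of Ba/F3 cells driven by EpoR plus mutant JAK2; 0% = DMSO-treated cells and 100% = JAK inhibitor I control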
Numbers without * were called inactive; ? = inconclusive; . = no result given.

SMILES	KLF5 inhibitor	aSyn UTR inh	BaF3 tox	IEC-6 cytotox	APP transl inh	Ba/F3 V617F tox
CCN(CC)CC(O)Cn1c(C)c(-c2ccccc2)c2cc([N+](=O)[O-])ccc21 (stereo not given)	-30.8	-27.9	.	6.2	.	.
C=C1/C(=C\C=C2/CCC[C@]3(C)[C@@H]([C@H](C)CCCC(C)(C)O)CC[C@@H]23)C[C@@H](O)C[C@@H]1O	-34.8	-0.1	2.8	1.7	.	44.9*
S=c1[nH]nc(-c2ccc(Cl)cc2)n1/N=C/c1ccco1	-22.5	9.4	-0.4	1.1	.	-0.5
NC(=S)N=Nc1ccc(NN=C(N)N)cc1	-7.3	68.4*	.	-7.4	.	.
O=C(Nc1ccc(-c2nc3ccccc3[nH]2)cc1)C1CCCO1 (stereo not given)	-42.9	76.7*	21.6	9.5	-179.5	14.6
O=C(Nc1ccc(S(=O)(=O)N2CCOCC2)cc1)c1ccc(CN2CCc3ccccc3C2)cc1	4.6	-14.7	50.5*	16.1	0.0	63.4*
Cc1nc2ccc(NC(=O)c3ccccc3)cc2s1	-94.1	-106.3	1.7	-1.1	-82.2	-0.8
CCCc1nc(C)cc(N2CCN(c3ccccc3)CC2)n1	-29.7	-15.0	.	0.2	.	.
O=C1CC(=O)N(CCNc2ncc(C(F)(F)F)cc2Cl)C(=O)N1	-10.6	7.2	0.9	-2.5	-8.6	-0.4
O=C(CNS(=O)(=O)c1ccccc1)Nc1ccc(C(F)(F)F)cc1	-57.3	-1.9	2.8	-3.0	68.5*	-2.5
CCN(CC)CCN(C(=O)c1ccc2c(c1)OCCO2)c1nc2cc3c(cc2s1)OCO3	-29.8	-49.7	.	0.0	.	.
COc1cc(Oc2nc(C(F)(F)F)nc3ccccc23)ccc1C=O	-7.0	0.6	.	-0.2	.	.
CCOC(=O)c1c(C)[nH]c2cc(Br)c(O)cc12	1.1	-92.3	7.9	2.6	54.6*	-1.6
CN1CCN(CC(=O)Nc2nc3c(s2)CCCC3)CC1	-3.0	-18.1	1.5	2.5	.	-3.6
O=C(CCC1CCCCC1)Nc1ccccc1O	-59.4	-162.6	10.8	2.6	-61.0	19.2
CCOc1ccc(-n2c(SCC(=O)Nc3ccc(Br)cc3)nc3n[nH]c(C)c3c2=N)cc1	0.2	81.5*	5.3	5.4	15.5	2.1
CC(=O)Nc1ccc(NS(=O)(=O)c2ccc(-c3cnc(C4CC4)o3)cc2)cc1	-13.2	-8.6	.	4.9	.	.
Cc1c(NC(=S)NC(=O)c2ccccc2)c(=O)n(-c2ccccc2)n1C	.	5.9	.	.	.	.
CS(=O)c1nc(-c2ccc(Br)cc2)cc(-c2ccccc2)c1C#N (stereo not given)	-6.4	120.1*	-4.2	3.1	93.8*	5.3
CCc1ccc(CCC(=O)Nc2ncc(Cc3ccccc3Cl)s2)o1	-16.9	-7.4	3.3	2.8	71.1*	0.5
CC(=O)O[C@@]12CO[C@@H]1C[C@H](O)[C@@]1(C)C(=O)[C@H](O)C3=C(C)[C@@H](OC(=O)[C@H](O)[C@@H](NC(=O)OC(C)(C)C)c4ccccc4)C[C@](O)([C@@H](OC(=O)c4ccccc4)[C@H]21)C3(C)C	67.7*	71.8*	61.9*	86.9*	.	73.4*
CN(/N=C/c1cc(Br)cc(Br)c1O)c1cccc(C(F)(F)F)n1	-2.3	70.2*	.	8.6	.	.
CC(=O)Nc1ccc(NC(=O)COC(=O)CCCc2c[nH]c3ccccc23)cc1	.	8.6	.	.	.	.
COc1cc(C(=O)ON=C2C=C(C)C(=O)C(C)=C2)cc(OC)c1OC	-15.8	-3.1	0.7	7.6	14.9	1.2
FC(F)Sc1ccc(-n2cc(-c3ccccc3)[n+]3c2CCC3)cc1	-10.9	-9.7	69.0*	-2.4	-17.3	59.7*
SMILES	KLF5 inhibitor	aSyn UTR inh	BaF3 tox	IEC-6 cytotox	APP transl inh	Ba/F3 V617F tox
C/C(=N\NC(=O)COc1ccccc1-c1ccccc1)c1cccnc1	7.7	18.9	0.6	7.5	16.1	-1.3
COc1ccc(NC(=S)NN(C)C(=S)Nc2ccc(OC)cc2)cc1	-3.7	23.3	4.5	14.0	92.8*	1.4
Clc1ccc2[nH]c(-c3ccccc3)cc2c1	-66.4	.	6.4	7.4	-118.8	3.2
CCOc1ccc(-c2cc(CCCC(=O)NCc3ccco3)no2)cc1	-9.4	72.8*	-1.2	-0.7	40.6	-1.5
CCOC(=O)c1cccc(NC(=O)Nc2ccc(OCC)cc2)c1	-18.9	56.0	3.7	-0.8	-15.9	4.2
CCN(CC)c1ccc(/C=C2/SC(=O)N(C(C)C)C2=O)o1	9.6	-174.8	7.9	-0.1	92.0*	5.0
CCCCN1C2=NCCCN2c2cc(C)c(C)cc21	-16.3	12.2	58.8*	5.9	-2.0	50.8*
O=C(c1ccco1)N1N=C(c2ccc(Br)cc2)CC1(O)C(F)(F)F (stereo not given)	-14.9	8.4	73.9*	7.7	10.8	3.0
COCCNC(=O)CN1CCC(NC(=O)c2ccco2)CC1	-22.6	13.2	45.7*	-3.1	-5.0	0.6
CC(C)(C)C1CCC(OC(=O)C[N+]2(C)CCCC2)CC1 (stereo not given)	-15.4	6.4	35.5*	-1.5	-11.5	31.9*
O=S(=O)(Nc1nc2ccccc2nc1N1CCc2ccccc2C1)c1ccc(Cl)cc1	-12.7	86.2*	-0.3	-4.7	-21.2	-2.5
Cc1c(C(=O)C(=O)N2CC=C(c3ccccc3)CC2)c2ccccc2n1C	38.2	55.1	28.4*	46.9*	82.0*	77.0*
CCCCCCc1cc2cc(C(=O)Nc3cccc(OC)c3)c(=O)oc2cc1O	5.2	62.8*	3.4	2.0	-6.7	-1.1
COc1ccc(C(=O)Nn2c(SCC(=O)NCc3ccccc3)nc3ccccc3c2=O)cc1	-30.9	76.9*	9.3	3.8	-65.8	6.0
CC(C)CN1CCC(CN(C)Cc2nc(-c3cnccn3)no2)CC1	-8.6	-42.3	5.2	-1.5	-18.9	-2.4
Cc1ccc(-n2cc(CNCCc3ncc(C)[nH]3)c(-c3ccc(F)cc3)n2)cc1	-33.7	-23.8	5.1	-3.6	-21.2	-3.6
CC1CCCN(S(=O)(=O)c2ccc(C(=O)Nc3nnc(-c4ccccc4Cl)o3)cc2)C1 (stereo not given)	-19.8	77.9*	-0.6	-1.2	-16.5	-4.4
C=CCOC(=O)c1[nH]c2c(c1C)C(=O)CC(c1cc(OC)c(OC)c(OC)c1)C2 (stereo not given)	9.4	-12.5	44.0*	4.7	-11.8	40.5*
CC(C(=O)Nc1ccc(N2CCOCC2)cc1)N1C(=O)c2ccccc2C1=O (stereo not given)	-36.5	26.8	5.9	-0.1	16.5	-1.7
Cc1ccc(NC(=O)C2COc3ccccc3O2)cc1C (stereo not given)	-82.2	-170.8	.	-0.1	.	.
CC(C)(C)c1ccc(C(=O)CCCSC2=C(C#N)C(c3ccco3)C3=C(CCCC3=O)N2)cc1 (stereo not given)	-5.8	.	9.6	0.3	-24.6	6.1
O=C(c1ccc(-c2nc3ccccc3s2)s1)N1CCOCC1	56.7	100.4*	6.6	9.1	-65.1	2.2
CC(C)CCNCC(O)CON=C1c2ccccc2-c2ccccc21 (stereo not given)	-50.8	86.2*	5.3	-0.6	-22.8	1.0
O=C(NNC(=O)c1ccc(Cn2cccn2)o1)NC12CC3CC(CC(C3)C1)C2	-53.5	2.4	.	-6.2	.	.
Cc1cc(C(=O)COc2cccnc2[N+](=O)[O-])c(C)n1-c1ccccc1	-19.0	99.8*	5.2	-4.2	21.4	2.0
